Only some compounds are listed: those with a hit (about 8% of all), similar ones and a draw of the others.
MCF10A rerep: DNA re-replication induction in MCF 10a cells | MCF 10A DNA re-replication, Hoechst nuclear intensity, 48 h | 350,000 tested, 2.9% active | AID 624296 | Potency, µM (titrated, usually from 46.1 µM), inactives show top-dose activity, positive = re-replication, most hits filed as activators; note: % of control where 0% means no effect; nearly all actives have a fitted effect of over 50% in size
HT1080 IDH1KD tx: HT-1080 IDH1 knockdown cell toxicity (counter line). HT-1080 IDH1 knockdown viability, ATP luminescence, 48 h. Potency, µM (top dose mostly 46.1 µM), for the others: top-dose activity, negative = toxicity, actives largely listed as cytotoxic. 360,000 tested, 2% active. AID 686971;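 note: 0% = DMSO wells and -100% = cell-free medium wells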
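HT-1080-IDH1KD cells (IDH1 knocked down), 750/well in RPMI with 5% FBS, treated with compound 48 h at 37 degrees C. Viability by CellTiter-Glo luminescence, normalised to DMSO and no-cell wells; concentration-response curves classed.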
KB-V1 MDR tox: kills drug-selected multidrug resistant KB-V1 cells. KB-V1 MDR cells viability, CellTiter-Glo, 72 h. AID 1347076. 400,000 tested, 3.4% active. Potency, µM (top dose mostly 46.1 µM), hits mostly cytotoxic; note: % is set by controls: 0 for no effect and ±100 for the full control effect; nearly all actives have a fitted effect of over 60% in size
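Following 72 h at 37 degrees C with compound, KB-V1 cell viability was read by CellTiter-Glo luminescence, medium being phenol-red-free DMEM plus 10% FBS; concentration-response parameters came from normalized, curve-fitted qHTS data.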
HT1080NT lethal: kills 2HG-producing HT-1080-NT fibrosarcoma cells; HT-1080-NT fibrosarcoma viability, CellTiter-Glo ATP luminescence, 48 h; Potency, µM (highest dose often 46.1 µM), without a hit: at the highest dose activity, negative = less viability, most hits filed as cytotoxic; 360,000 tested, 1.6% active; AID 686970;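 note: NT is the 2HG producing partner of a matched IDH1 knockdown line; 0% = DMSO-treated cells and -100% = media-only wells without cells; nearly all actives have a fitted effect of over 55% in size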
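Fibrosarcoma NT cells, 750 per well in 5% FBS RPMI, were exposed to compound for 48 hours. Viability: CellTiter-Glo luminescence.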
KB-3-1 tox: KB-3-1 parental cell cytotoxicity | Potency, µM (series often up to 46.1 µM), most hits filed as cytotoxic | KB-3-1 viability, CellTiter-Glo ATP luminescence, 72 h | 400,000 tested, 1.4% active; note: % is set by controls: 0 for no effect and ±100 for the full control effect; nearly all actives have a fitted effect of over 60% in size
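72 h, 37 °C compound treatment of KB-3-1 parental cells; CellTiter-Glo added, 10 min, luminescence read. Data corrected against DMSO-only plates and normalized before curve fitting.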
SW480 rereplic: inducers of DNA re-replication in SW480 colon cancer cells; SW480 DNA re-replication, Hoechst DNA content imaging, 48 h; Potency, µM (titrated, usually from 46.1 µM), without a hit: at the highest dose re-replication activation, most hits filed as activators; 340,000 tested, 1.8% active; AID 624297; note: % of control where 0% means no effect; nearly all actives have a fitted effect of over 55% in size
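250 cells/well; 23 nL cpd via pin tool; 48 hr, 37 C, 5% CO2; Hoechst 40 min; imager read of total nuclear intensity, ex 405/em 500-530 nm.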
* = called active by the depositor; i = inactive; ? = inconclusive; / = not tested or not shown; [ ] = remark or other dose. Calls come from the whole dose curve; as a rule, active = well fitted curve in the direction sought with a large enough effect; inconclusive = small, poorly fitted or top-dose-only effect, or another doubt; inactive = no such curve, though single readings can be large; an effect the other way counts as inactive or inconclusive. Potency is the fitted concentration of half-maximal effect.

SMILES	MCF10A rerep	HT1080 IDH1KD tx	KB-V1 MDR tox	HT1080NT lethal	KB-3-1 tox	SW480 rereplic
CN(C1CCCC1)C1CCN(C(=O)CNC(=O)/C=C/c2cccc(C(F)(F)F)c2)CC1	12%	-13%	i	-6%	i	3%
C=CCSc1nnc(NC(=O)CSc2nc3ccccc3[nH]2)s1	1%	-13%	i	-15%	i	?
Cc1c(C(=O)NCc2ccccc2C(F)(F)F)sc(=O)n1Cc1ccc(S(=O)(=O)N(C)C)cc1	/	-24%	8.2µM*	-10%	?	/
O=S(=O)([N-]c1nc2ccccc2nc1-n1cc[n+](Cc2ccccc2)c1)c1ccc(Cl)cc1	18µM*	-3%	i	3%	i	18µM*
O=C(NCC(c1cccs1)N1CCOCC1)c1ccccc1NS(=O)(=O)c1ccc(Cl)c([N+](=O)[O-])c1 (stereo unspecified)	15µM*	-2%	?	-11%	i	-4%
Cn1sccc1=O	6%	?	i	?	i	1.6µM*
CCCn1c(SCC(=O)c2cc(C)n(-c3ccc4c(c3)OCO4)c2C)n[nH]c1=O	14%	-19%	2.9µM*	-11%	12µM*	-3%
Cc1c(NC(=O)c2ccc(Cl)c(S(=O)(=O)N3CCCCC3)c2)c(=O)n(-c2ccccc2)n1C	-2%	-12%	i	-7%	i	-4%
O=C(CCCc1nc(-c2ccc(Cl)cc2)no1)NC1CCCCC1	16%	12%	12µM*	8%	?	-1%
COc1ccc(-c2ccc3[nH]c4c(c3c2)CCN2C[C@@H]([C@H](C)O)[C@@H](N(C)C(=O)Nc3cc(Cl)cc(Cl)c3)C[C@@H]42)cc1	/	21µM*	?	?	i	/
CC(=O)Nc1ccc(-c2ccnc3c2CC(C(=O)Nc2cccc(N(C)C)c2)O3)cc1 (stereo unspecified)	/	12µM*	i	?	i	/
COc1cc(C(=O)N/N=C(\C)c2ccccn2)cc(OC)c1OC	?	?	7.3µM*	?	6.5µM*	3.7µM*
COc1ccccc1CNC(=O)Cc1ccc(Br)cc1	?	-24%	23µM*	-12%	i	/
COc1cnc(-c2ccccn2)nc1Oc1ccc(Cl)cc1	?	-12%	?	-5%	i	10µM*
Cc1cccc(N2CCN(CCNC(=O)C3COc4ccccc4C3)CC2)c1C (stereo unspecified)	/	/	i	/	i	/
N#C/C(=C\c1cc([N+](=O)[O-])ccc1Cl)C(N)=O	21µM*	?	i	?	i	8.2µM*
C=CCn1c(=O)c2ccccc2n2c(SCC(=O)c3ccccc3)nnc12	10%	0%	i	-3%	i	-6%
COC(=O)c1scc(-c2ccc(C)cc2)c1S(=O)(=O)Nc1cc(Cl)ccc1C	/	/	i	/	i	/
COc1cc2c(C#N)c(N3CCN(c4ccccc4OC)CC3)nc(N)c2c(N)n1	10µM*	?	?	?	?	?
COc1ccc(-n2nnnc2SCC(=O)c2cccc(OC)c2)cc1	?	-3%[9.24 µM]	i	22µM*	i	-6%
COc1cccc(/C=N/NC(=O)CSc2nnc(C)n2-c2ccccc2)c1O	?	13µM*	i	?	?	?
CC1CCc2c(sc(NC(=O)COC(=O)c3ccc(NC(=O)CC#N)cc3)c2C#N)C1 (stereo unspecified)	3%	8%	i	-9%	i	-402%
COc1ccc(C2=NN(S(=O)(=O)c3ccccc3)C(c3ccccc3)C2)cc1 (stereo unspecified)	-3%	0%	?	1%	i	?
O=C(NCc1ccccc1)C1CCC(=O)N(CCN2CCOCC2)C1 (stereo unspecified)	2%	-3%	i	1%	i	-57%
COc1cccc(CC2(CO)CCN(C(=O)NC3CCCCC3)CC2)c1	0%	15%	i	10%	i	-15%
SMILES	MCF10A rerep	HT1080 IDH1KD tx	KB-V1 MDR tox	HT1080NT lethal	KB-3-1 tox	SW480 rereplic
CCCOc1ccc(NC(=O)CC2C(=O)N(CC)C(=S)N2CCNC(C)=O)cc1 (stereo unspecified)	?	6%	i	9%	i	24%
NCC(=O)NNC(=O)OCC1c2ccccc2-c2ccccc21	-3%	4%	i	-11%	i	5%
Clc1cc(Br)ccc1OCCCn1ccnc1	15%	-1%	21µM*	6%	?	1%
CCOC(=O)c1sc(NC(=O)c2cccs2)cc1C	0%	?	?	-26%	i	0%
CCCc1nc(NCc2ccccn2)c2nnn(Cc3ccccc3F)c2n1	0%	2%	2.9µM*	5%	?	-46%
OC1CCCN(CC(O)COc2ccc(-c3ccccc3)cc2)C1 (stereo unspecified)	?	?	?	?	i	15%
N=c1c(C(=O)NCc2ccc(F)cc2)cc2c(=O)n3ccccc3nc2n1CCCN1CCOCC1	2.8µM*	-1%	i	-2%	i	?
Cc1ccc(Cn2nc(C)c(NC(=O)CSc3nc4c(c(C(F)(F)F)n3)CCc3ccccc3-4)c2C)cc1	?	1%	4.1µM*	6%	?	-28%
CC1CCCN(S(=O)(=O)c2ccc(NC(=O)Cc3ccc(S(=O)(=O)N4CCOCC4)s3)cc2)C1 (stereo unspecified)	7%	-8%	i	-9%	i	-24%
Cc1cccc(NC(c2ccc(O)cc2)c2ccc3ccc(C)nc3c2O)n1 (stereo unspecified)	?	-13%	?	-1%	i	?
CCO[C@@H]1OC(C(=O)N2CCN(Cc3ccc4c(c3)OCO4)CC2)=C[C@H](c2cn(C(C)=O)c3ccccc23)[C@H]1CCCO	3%	-16%	i	-24%	i	-5%
COc1cccc(S(=O)(=O)Nc2cccc(C(=O)N3CCCC3)c2)c1	-18%	1%	i	-10%	i	-6%
CC(Oc1ccccc1)C(=O)Nc1nc2ccc(S(N)(=O)=O)cc2s1 (stereo unspecified)	/	/	i	/	i	/
CCOCCCNC(=S)N(Cc1ccccc1)Cc1nc2ccccc2c(=O)[nH]1	6%	-10%	i	-16%	i	2%
CCc1n[nH]c(=S)n1/N=C/c1ccccn1	-6%	8%	i	29%	i	0%
O=C(NC12CC3CC(CC(C3)C1)C2)c1ccc(=O)oc1	-1%	0%	i	0%	i	-8%
